{
  "source": "paper PMC11995724",
  "about": "“Antibiotic target discovery by integrated phenotypic and activity-based profiling of electrophilic fragments” (Cell chemical biology, 2025)",
  "note": "About 110 (3.4%) of roughly 3,200 compounds showed an effect of 50% or more. The full list was thinned out, with strong results kept by preference.",
  "data": [
    {"test_system": "T1, V. cholerae SAD30", "T1 construct": "SAD30", "design": "species or system S. aureus MSSA476 (TSB) or V. cholerae SAD30 (LB); 384-well bacterial growth screen at 25 uM, OD600 relative to DMSO control", "details": "relative growth, OD600, LB; 25 µM; inhibitor", "units": {"% of control remaining": "%"}, "values": [
      {"molecule": "CSc1ccccc1NC(=O)C(C)Cl", "note": "(centres unmarked) [4-M12, 2-chloro-N-[2-(methylsulfanyl)phenyl]propanamide]", "% of control remaining": 94.8889},
      {"molecule": "NC(=O)c1coc(C(=O)CCl)c1", "note": "[10-C05, 5-(2-chloroacetyl)furan-3-carboxamide]", "% of control remaining": 96.1621},
      {"molecule": "O=C1CCCc2cc(C(=O)CCl)ccc2N1", "note": "[10-M20, 7-(2-chloroacetyl)-2,3,4,5-tetrahydro-1H-1-benzazepin-2-one]", "% of control remaining": 94.6035},
      {"molecule": "O=C(O)c1csc(C(=O)CCl)c1", "note": "[10-E22, 5-(2-chloroacetyl)thiophene-3-carboxylic acid]", "% of control remaining": 102.864},
      {"molecule": "CCOc1ccc2nc(NC(=O)CCl)sc2c1", "note": "[4-L10, 2-chloro-N-(6-ethoxy-1,3-benzothiazol-2-yl)acetamide]", "% of control remaining": 94.3714},
      {"molecule": "O=C(CCl)N1C[C@@H]2C[C@H]1CN2c1ccccc1", "note": "[5-E22, 2-chloro-1-[(1S,4S)-5-phenyl-2,5-diazabicyclo[2.2.1]heptan-2-yl]ethan-1-one]", "% of control remaining": 106.756},
      {"molecule": "O=C1C=CC(=O)N1c1ccc(F)c(Cl)c1", "note": "[10-D15, 1-(3-chloro-4-fluorophenyl)-2,5-dihydro-1H-pyrrole-2,5-dione]", "% of control remaining": 25.716},
      {"molecule": "CCOC=C(C#N)C(=O)N1CCN(S(=O)(=O)c2cc[nH]n2)CC1", "note": "[9-D06, 3-ethoxy-2-[4-(1H-pyrazole-3-sulfonyl)piperazine-1-carbonyl]prop-2-enenitrile]", "% of control remaining": 86.1319},
      {"molecule": "O=C(CCl)Cc1ccc(Cl)c(Cl)c1", "note": "[10-E15, 1-chloro-3-(3,4-dichlorophenyl)propan-2-one]", "% of control remaining": 25.5601},
      {"molecule": "O=C(CCl)NC1CCCc2nc(-c3ccccc3)sc21", "note": "(centres unmarked) [7-B04, 2-chloro-N-(2-phenyl-4,5,6,7-tetrahydro-1,3-benzothiazol-7-yl)acetamide]", "% of control remaining": 86.833},
      {"molecule": "C=CC(=O)N1CCC(C(=O)N[C@]2(C(=O)OC)CC[C@@H](C)CC2)CC1", "note": "[3-E17, methyl (1r,4r)-4-methyl-1-[1-(prop-2-enoyl)piperidine-4-amido]cyclohexane-1-carboxylate]", "% of control remaining": 101.088},
      {"molecule": "COc1ccc(C(=O)C(C)Cl)c(OC)c1", "note": "(centres unmarked) [10-J17, 2-chloro-1-(2,4-dimethoxyphenyl)propan-1-one]", "% of control remaining": 98.0323},
      {"molecule": "Cc1cc(C(=O)O)ccc1N1C(=O)C=CC1=O", "note": "[10-G22, 4-(2,5-dioxo-2,5-dihydro-1H-pyrrol-1-yl)-3-methylbenzoic acid]", "% of control remaining": 102.864},
      {"molecule": "C=CC(=O)N1CCC(C(=O)N[C@H]2CCC[C@H]2O)CC1", "note": "[2-K04, N-[(1S,2R)-2-hydroxycyclopentyl]-1-(prop-2-enoyl)piperidine-4-carboxamide]", "% of control remaining": 95.9085},
      {"molecule": "O=C(CCl)c1ccc(CC(=O)N2CCOCC2)s1", "note": "[10-H06, 2-chloro-1-{5-[2-(morpholin-4-yl)-2-oxoethyl]thiophen-2-yl}ethan-1-one]", "% of control remaining": 101.305},
      {"molecule": "Cc1ccc(C=C(C#N)C(=O)Nc2ccccc2C)cc1", "note": "[8-G16, 2-cyano-N-(2-methylphenyl)-3-(4-methylphenyl)prop-2-enamide]", "% of control remaining": 72.8076},
      {"molecule": "COc1cc(Cl)c(C)cc1N1C(=O)C=CC1=O", "note": "[10-B15, 1-(4-chloro-2-methoxy-5-methylphenyl)-2,5-dihydro-1H-pyrrole-2,5-dione]", "% of control remaining": 23.534},
      {"molecule": "O=C(CCl)N1CC(S(=O)(=O)Nc2ccccc2)C1", "note": "[5-G10, 1-(2-chloroacetyl)-N-phenylazetidine-3-sulfonamide]", "% of control remaining": 71.283},
      {"molecule": "Cn1c(=O)oc2cc(C(=O)CCl)ccc21", "note": "[10-F07, 6-(2-chloroacetyl)-3-methyl-2,3-dihydro-1,3-benzoxazol-2-one]", "% of control remaining": 44.886},
      {"molecule": "Cc1nc(C#N)c(N2CCN(C(=O)CCl)CC2)o1", "note": "[5-L18, 5-[4-(2-chloroacetyl)piperazin-1-yl]-2-methyl-1,3-oxazole-4-carbonitrile]", "% of control remaining": 96.3329},
      {"molecule": "CSc1cc(C(=O)CCl)ccc1NC(C)=O", "note": "[10-H08, N-[4-(2-chloroacetyl)-2-(methylsulfanyl)phenyl]acetamide]", "% of control remaining": 25.2484},
      {"molecule": "Cc1oc(C(N)=O)cc1C(=O)CCl", "note": "[10-M05, 4-(2-chloroacetyl)-5-methylfuran-2-carboxamide]", "% of control remaining": 20.4169},
      {"molecule": "O=C(CCl)Cc1ccc(F)cc1", "note": "[10-G15, 1-chloro-3-(4-fluorophenyl)propan-2-one]", "% of control remaining": 95.6945},
      {"molecule": "COc1ccc(Cl)cc1CNC(=O)CCl", "note": "[6-A16, 2-chloro-N-[(5-chloro-2-methoxyphenyl)methyl]acetamide]", "% of control remaining": 95.2507},
      {"molecule": "C=CC(=O)N(Cc1ccc(F)cn1)c1cnn(C2CCCC2)c1C", "note": "[1-D11, N-(1-cyclopentyl-5-methyl-1H-pyrazol-4-yl)-N-[(5-fluoropyridin-2-yl)methyl]prop-2-enamide]", "% of control remaining": 86.846},
      {"molecule": "CC(Cl)C(=O)NCCC1=CCCCCC1", "note": "(centres unmarked) [5-N19, 2-chloro-N-[2-(cyclohept-1-en-1-yl)ethyl]propanamide]", "% of control remaining": 88.2631},
      {"molecule": "C=CC(=O)NCCc1csc(C)n1", "note": "[1-D13, N-[2-(2-methyl-1,3-thiazol-4-yl)ethyl]prop-2-enamide]", "% of control remaining": 86.9955},
      {"molecule": "CN(C)C(=O)c1csc(C(=O)CCl)c1", "note": "[10-I07, 5-(2-chloroacetyl)-N,N-dimethylthiophene-3-carboxamide]", "% of control remaining": 105.981},
      {"molecule": "CCC(=O)N1CCc2cc(C(=O)CCl)ccc21", "note": "[10-C22, 1-[5-(2-chloroacetyl)-2,3-dihydro-1H-indol-1-yl]propan-1-one]", "% of control remaining": 119.54}
    ]}
  ]
}
